A number with no mark means an inactive call. Records with an inconclusive call do not appear. Entries that show only a call come without a potency. The source made the active and inactive calls. The call rests on the fitted dose curve.
Test: G protein-coupled receptor (GPCR) small molecule agonists, calcium flux assay: HEK293 wild type cell line counter screen (AID 1920065)
Conditions: HEK293 WT calcium flux, fluorescence, agonist mode; series mostly up to 57.6 µM
Outline: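 Cells were plated and cultured 18 h at 37 C/5% CO2, then loaded with calcium dye for 1 h at 37 C. Compounds in DMSO were pin-transferred in agonist mode, and fluorescence (Ex/Em 480/540) was read kinetically for 3 min at 1 s intervals.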

Structure (SMILES)	Potency
C=CC(=O)NCNC(=O)C=C	inactive
CN1C(=S)CN=C(c2ccccc2)c2cc(Cl)ccc21	inactive
CC(Cc1ccc(O)cc1)NCC(O)c1cc(O)cc(O)c1 (stereo unspecified)	inactive
NC(=O)CS(=O)C(c1ccccc1)c1ccccc1 (stereo unspecified)	inactive
Clc1cccc(SC2CCNCC2)n1	inactive

Test: p53 small molecule agonists, cell-based qHTS assay with human liver microsomes (AID 1963577); further: potency means the concentration at half of the fitted maximal effect;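 on activation: p53 response element beta-lactamase reporter cells with liver microsomes plus NADPH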
Conditions: HCT-116 p53RE-bla with human liver microsomes, ratio, 16 h; series mostly up to 66 µM
Outline: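 HLM-supplemented p53RE-bla reporter assay: 16 h compound exposure at 37 C, microsomes and NADPH each 0.5 mg/mL final, read by fluorescence intensity.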

Structure (SMILES)	Potency	activation
CC1(c2ccc(Oc3ccccc3)cc2)OC(=O)N(Nc2ccccc2)C1=O (stereo unspecified)	inactive	
Oc1cc(Cl)cc(Cl)c1	inactive	
COc1ccc(C(c2ccc(OC)cc2)C(Cl)(Cl)Cl)cc1	inactive	
CCC(CC)(CNC(=O)CCCO)c1cccc(OC)c1	inactive	
Oc1cccc(Cl)c1	inactive	
CC(C)(Cl)[N+](=O)[O-]	inactive	
Cc1ccc2nc3sc(=O)sc3nc2c1		12.4% [at 13.5 µM]
CCCCCCCCCCCCN(C)C	inactive	
CS(=O)(=O)c1ccc(C(=O)C2C(=O)CCCC2=O)c(Cl)c1COCC(F)(F)F	inactive	
CC[C@@H](CO)NC(=O)[C@@H]1C=C2c3cccc4c3c(cn4C)C[C@H]2N(C)C1	inactive	
CNP(=O)(OC)Oc1ccc(C(C)(C)C)cc1Cl (stereo unspecified)	3240 nM (active)	
O=C1C(=O)c2cccc3cccc1c23	inactive	
COC(=O)c1ccccc1S(=O)(=O)NC(=O)Nc1nc(C)nc(OC)n1	inactive	
Cc1ccccc1OP(=O)(Oc1ccccc1C)Oc1ccccc1C	1830 nM (active)	
CC(C)[C@H](C(=O)O[C@H](C#N)c1cccc(Oc2ccccc2)c1)c1ccc(Cl)cc1	inactive	
CCCCC(CC)COC(=O)OOC(C)(C)C (stereo unspecified)	inactive	
O=[N+]([O-])c1cc(C(F)(F)F)c(Cl)c([N+](=O)[O-])c1Cl	inactive	

Test: p53 small molecule agonists, cell-based qHTS assay with rat liver microsomes (AID 1963578)
Conditions: HCT-116 p53RE-bla, beta-lactamase ratio, 16 h; series mostly up to 66 µM
Outline: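 Quantitative HTS of the Tox21 10K library: p53RE-bla cells, rat liver microsomes plus NADPH at 0.5 mg/mL final each, 16 h at 37 C, beta-lactamase fluorescence detection.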

Structure (SMILES)	Potency	activation
Oc1cc(Cl)cc(Cl)c1	inactive	
COc1ccc(C(c2ccc(OC)cc2)C(Cl)(Cl)Cl)cc1	inactive	
CC(C)N(C(=O)COc1nnc(C(F)(F)F)s1)c1ccc(F)cc1	inactive	
CCC(CC)(CNC(=O)CCCO)c1cccc(OC)c1	inactive	
Oc1cccc(Cl)c1	inactive	
Oc1ccc(C2(c3ccc(O)cc3)c3ccccc3-c3ccccc32)cc1	inactive	
CC(C)(Cl)[N+](=O)[O-]	inactive	
CC[C@H](C)[C@H]1O[C@]2(C=C[C@@H]1C)C[C@@H]1C[C@@H](C/C=C(\C)[C@@H](O[C@H]3C[C@H](OC)[C@@H](O[C@H]4C[C@H](OC)[C@@H](O)[C@H](C)O4)[C@H](C)O3)[C@@H](C)/C=C/C=C3\CO[C@@H]4[C@H](O)C(C)=C[C@@H](C(=O)O1)[C@]34O)O2	inactive	
Cc1ccc2nc3sc(=O)sc3nc2c1		0.351% [at 13.6 µM]
CC1(C)CN=C(NN=C(/C=C/c2ccc(C(F)(F)F)cc2)/C=C/c2ccc(C(F)(F)F)cc2)NC1	inactive	
CCCCCCCCCCCCN(C)C	inactive	
CC(Cc1ccc2c(c1)OCO2)NO (stereo unspecified)	inactive	
CS(=O)(=O)c1ccc(C(=O)C2C(=O)CCCC2=O)c(Cl)c1COCC(F)(F)F	inactive	
CC[C@@H](CO)NC(=O)[C@@H]1C=C2c3cccc4c3c(cn4C)C[C@H]2N(C)C1	inactive	
O=C1C(=O)c2cccc3cccc1c23	inactive	
N#Cc1cc(I)c(O)c(I)c1	inactive	
COC(=O)c1ccccc1S(=O)(=O)NC(=O)Nc1nc(C)nc(OC)n1	inactive	
O=[N+]([O-])c1cccc2cccnc12	inactive	
O=[N+]([O-])c1cc(C(F)(F)F)c(Cl)c([N+](=O)[O-])c1Cl	inactive	
